Reference: PubChem BioAssay (NCATS)
Records with an inconclusive call do not appear. Unmarked numbers belong to inactive results. Activity calls are given as the source filed them. The call rests on the fitted dose curve; in most records, active means well fitted cell-killing curve with a large enough effect; inconclusive means small, poorly fitted or top-dose-only effect; inactive means no such curve, though single readings can be large or run the other way.

Test: qHTS of pediatric cancer cell lines to identify multiple opportunities for drug repurposing: Primary screen for MG 63 (6-TG R) cells (AID 1347105); further: nearly all actives have a fitted effect of over 50% in size
Details: MG 63 (6-TG R) viability, CellTiter-Glo, 48 h; series mostly up to 46 µM; activity change, negative = cytotoxic: at the top concentration
Excerpt: Drug repurposing or repositioning has been offered as a strategy for drug development in oncology programs. This approach has special potential for childhood cancers and other rare or orphan diseases, where the expected return on new drug development has been a disincentive to pharmaceuticals. […] In this project we exploit the poly-pharmacology of drugs to discover new indications via phenotypic screening of a panel of 19 well-characterized cell lines derived from solid tumors seen in children and adolescents. The goal is to identify approved drugs with previously unrecognized anticancer properties that has the potential to reveal new mechanisms and biological processes involved in carcinogenesis or drug resistance. We employed a titration-based paradigm (quantitative high-throughput screening or qHTS), where all compounds were tested at multiple concentrations for their effect on cell viability. Concentration-response curves (CRCs) were derived directly from the primary screen, and both potency and efficacy values were used to identify compounds with robust bioactivity profiles. We screened the NIH Chemical Genomics Center (NCGC) Pharmaceutical Collection (NPC) and Mechanism Interrogation Plate (MIPE) small molecule collections of approved and investigational compounds against these cell lines; and measured metabolically active cells after 48 hours of compound treatment as a proxy for cell viability. […] Assay Submitter: Nathalia J. Martinez, National Center for Advancing Translational Sciences, National Institutes of Health, Rockville, MD, USA; email: natalia.martinez@nih.gov Shen, M et al. Quantitative high-throughput phenotypic screening of pediatric cancer cell lines identifies multiple opportunities for drug repurposing. Oncotarget 2017 Dec 19;9(4):4758-4772. PMID 29435139.
The cells were obtained from University of North Carolina (UNC), Pediatric Preclinical Testing Program (PPT), and Coriell Institute (CI). qHTS cell viability assay: Cells were assayed in growth media at a density of 500-1,000 cells/well. Five microliters of cells were dispensed into 1,536-well, white, solid-bottom, TC-treated plates (Greiner Bio One) using a multidrop dispenser and incubated at 37 degrees C, 5% CO2, under a humidified atmosphere for 5 hours. Twenty-three nanoliters of compounds and controls (neutral control DMSO or positive control bortezomib at final concentration of 2.3 µM) were subsequently transferred by Kalypsys pintool. For primary screens, the MIPE collection was tested at 11-point dilutions (final concentrations range from 0.78 nM to 46 µM) and the NPC collection at 8-point dilutions (final concentrations range from 0.59 nM to 46 µM). Compounds tested in follow-up screens were assayed at 11-point dilutions. Cells were incubated for 48 hours, followed by addition of 3 µL of CellTiter-Glo (Promega). After a 15 min incubation at room temperature, samples were analyzed for luminescence intensity using a ViewLux High-throughput CCD imager equipped with clear filters.
On the % scale 0 is the no-effect control and ±100 the full control effect; potency means the concentration at half of the fitted maximal effect.

SMILES	activity change, negative = cytotoxic	Potency
CCC1(CC)C(=O)NC(=O)NC1=O	-21%	–
C[C@]12CC[C@H]3[C@@H](CCC4=CC(=O)CC[C@@]43C)[C@@H]1CC[C@@H]2C(=O)O	-11.7%	–
OC(O)C(Cl)(Cl)Cl	-9.87%	–
Cc1ccc(N=CN(C)C=Nc2ccc(C)cc2C)c(C)c1	-7.04%	–
C[C@@H]1O[C@@H](O[C@@H]2C=C3CC[C@@H]4[C@H](CC[C@]5(C)[C@@H](c6ccc(=O)oc6)CC[C@]45O)[C@@]3(C)CC2)[C@H](O)[C@H](O)[C@H]1O	–	1.7 nM (active)
ClC1=C(Cl)C2(Cl)C(CBr)CC1(Cl)C2(Cl)Cl (stereo not given)	-25%	–
CN1C(=O)CN=C(c2ccccc2)c2cc(Cl)ccc21	-23.4%	–
CNC(=O)Oc1cccc2ccccc12	-11.1%	–
C[N+]1(CCC(C(N)=O)(c2ccccc2)c2ccccc2)CCCCC1	-0.121%	–
CC(Cc1ccccc1)NCc1ccccc1Cl (stereo not given)	-33.9%	–
O=C1NCN(c2ccccc2)C12CCN(CCCOc1ccc(F)cc1)CC2	-2.62%	–
CCOC(=O)NC(O)C(Cl)(Cl)Cl (stereo not given)	-0.482%	–
CN(C)CCc1c[nH]c2ccc(O)cc12	-25.2% [at 92.7 µM]	–
CN(C)C(=S)SSC(=S)N(C)C	–	335 nM (active)
COc1ccc2[nH]cc(CCN(C(C)C)C(C)C)c2c1	-6.26% [at 92.7 µM]	–
COc1cc(C[C@@H](C)N)c(OC)cc1Br	-9.47% [at 92.7 µM]	–
COc1cc(CC#N)cc(OC)c1OC	-2.31%	–
C=CCN1CC[C@]23CCCC[C@H]2[C@H]1Cc1ccc(O)cc13	-24.9%	–
CN1CCc2cc(Cl)c(O)cc2[C@H]2c3ccccc3CC[C@@H]21	-13.8%	–
ClCc1cccc(Cl)c1	-0.0295%	–

SMILES	activity change, negative = cytotoxic	Potency
COCC(=O)N(c1c(C)cccc1C)C(C)C(=O)OC (stereo not given)	-14.4%	–
CCc1cc(OC)c(C[C@H](C)N)cc1OC	-30.8% [at 92.7 µM]	–
CCOC(=O)NC(C)(C)Cc1ccc(Cl)cc1	2.17%	–
O=C1CN2CCOC2(c2ccccc2Cl)c2cc(Cl)ccc2N1 (stereo not given)	-5.56%	–
CCCN(CCC)CCc1c[nH]c2ccccc12	-28.6% [at 92.7 µM]	–
CCN(CC)Cc1nccn1-c1ccc([N+](=O)[O-])cc1C(=O)c1ccccc1Cl	4.76%	–
CC(C)C(Br)C(=O)NC(N)=O (stereo not given)	-15.8%	–
O=C(CCCN1CCC(n2c(=O)[nH]c3ccccc32)CC1)c1ccc(F)cc1	-23.6%	–
Oc1c(Br)cc(Br)cc1Br	2.47%	–
CCN(CC)C(C)C(=O)c1ccccc1 (stereo not given)	-13.4%	–
CC(C)NCC(O)c1ccc(N)c(C#N)c1 (stereo not given)	-8.55%	–
NC1(c2ccccc2)CCCCC1	-28.7% [at 92.7 µM]	–
C[C@]12Cc3nonc3C[C@@H]1CC[C@@H]1[C@@H]2CC[C@@]2(C)[C@H]1CC[C@]2(C)O	-16.7%	–
O=C(CBr)Nc1ccc(Cl)cc1C(=O)c1ccccc1F	1.33%	–
CCCC[N+]1(C)[C@@H]2CC(OC(=O)[C@H](CO)c3ccccc3)C[C@H]1[C@@H]1O[C@@H]12 (stereo not given in full)	-13%	–
CCC1(c2ccccc2)CCC(=O)NC1=O (stereo not given)	15.3%	–
C[C@H]1CNCCc2ccc(Cl)cc21	-16.6%	–
O=C(CCCCl)c1ccc(F)cc1	-9.14%	–
C[C@H]1C(=O)O[C@@H]2CCN3CC=C(COC(=O)[C@](C)(O)[C@]1(C)O)[C@H]23	-18.6%	–
NC(=O)OCCCc1ccccc1	-21.6%	–
